Laboratory results from PubChem BioAssay (Tox21).
Values joined by “and” are separate entries in the source; they are usually repeats but may differ in a detail not shown here. Identical values can stand only once. More than one record can exist for a structure, and the calls need not agree. Active and inactive are the calls of the source. Where a call stands in place of a potency, no number is given. Unless noted, calls come from the whole dose curve; as a rule, active = well fitted curve in the direction sought with a large enough effect in the repeat runs; inconclusive = weak or mixed curves; inactive = no such curve, though single readings can be large; an effect the other way counts as inactive or inconclusive.

Experiments:
[1] = qHTS assay to identify small molecule antagonists of the thyroid receptor (TR) signaling pathway - cell viability counter screen (AID 743064); note: nearly all actives have a fitted effect of over 50% in size; note: potency is the fitted concentration of half-maximal effect
Outline: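 GH3.TRE-Luc cells, 4 h pre-plating; cpd + T3 1 nM final; 37 °C 23.5 h; CellTiter-Fluor 30 min; fluorescence read.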

[2] = qHTS assay to identify small molecule antagonists of the thyroid receptor (TR) signaling pathway (AID 743065); note: nearly all actives have a fitted effect of over 55% in size; note: potency is the fitted concentration of half-maximal effect
Outline: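 GH3.TRE-Luc rat pituitary cells (two TREs driving luciferase) were dosed with compound, then stimulated with 1 nM T3 (final) for 23.5 h at 37 C. ONE-Glo luminescence was the read-out, with CellTiter-Fluor fluorescence as the cytotoxicity counter-screen.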

[3] = test system: thyroid hormone receptor (rat, GH3 cells); assay: qHTS assay to identify small molecule agonists of the thyroid receptor (TR) signaling pathway (AID 743066; calls by dose curve)
[4] = target: Estrogen receptor (Homo sapiens) (UniProt P03372); assay: qHTS assay to identify small molecule antagonists of the estrogen receptor alpha (ER-alpha) signaling pathway (AID 743069; active = well fitted curve in the direction sought with a large enough effect in the signal ratio in the repeat runs, not every such curve was filed as active; inconclusive = weak or mixed curves, or effect the other way; inactive = no such curve, though single readings can be large or run the other way; the % refers to the signal ratio; note: potency is the fitted concentration of half-maximal effect)
Estrogen receptor (Homo sapiens), sequence (P03372 whole entry, looked up): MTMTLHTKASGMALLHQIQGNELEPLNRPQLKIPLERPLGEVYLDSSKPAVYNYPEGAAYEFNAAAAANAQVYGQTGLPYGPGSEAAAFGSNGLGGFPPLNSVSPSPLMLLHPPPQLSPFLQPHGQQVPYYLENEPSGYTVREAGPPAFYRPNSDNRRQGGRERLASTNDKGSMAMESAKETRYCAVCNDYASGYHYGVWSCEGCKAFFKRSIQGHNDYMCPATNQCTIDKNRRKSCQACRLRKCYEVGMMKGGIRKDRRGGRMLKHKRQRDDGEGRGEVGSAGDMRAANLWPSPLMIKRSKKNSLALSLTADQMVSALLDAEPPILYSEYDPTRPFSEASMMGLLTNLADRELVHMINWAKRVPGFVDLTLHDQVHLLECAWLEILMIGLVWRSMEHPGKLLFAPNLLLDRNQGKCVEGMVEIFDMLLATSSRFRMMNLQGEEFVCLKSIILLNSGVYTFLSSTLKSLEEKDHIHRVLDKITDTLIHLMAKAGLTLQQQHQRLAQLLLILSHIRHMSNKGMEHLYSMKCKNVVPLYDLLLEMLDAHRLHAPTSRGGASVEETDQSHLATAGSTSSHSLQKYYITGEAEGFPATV
Outline: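 HEK293 ER-alpha-UAS-bla GripTite cells, held overnight in 2% charcoal-stripped FBS, 5,000 cells/well, preincubated 4 h, then compound plus 17beta-estradiol for 18 h at 37C. Beta-lactamase read by LiveBLAzer B/G FRET substrate, 2 h at room temperature.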

[5] = qHTS assay to identify small molecule antagonists of the estrogen receptor alpha (ER-alpha) signaling pathway - cell viability counter screen (AID 743074; calls by dose curve;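 note: HEK293 cells carrying ER-alpha-UAS-bla reporter stimulated with 17beta-estradiol; nearly all actives have a fitted effect of over 45% in size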; note: potency is the fitted concentration of half-maximal effect)
[6] = target: Estrogen receptor (Homo sapiens) (UniProt P03372); assay: qHTS assay to identify small molecule agonists of the estrogen receptor alpha (ER-alpha) signaling pathway (AID 743075; calls by dose curve; note: potency is the fitted concentration of half-maximal effect)
[7] = target: Estrogen receptor (Homo sapiens) (UniProt P03372); assay: qHTS assay to identify small molecule agonists of the estrogen receptor alpha (ER-alpha) signaling pathway using the BG1 cell line (AID 743079); note: nearly all actives have a fitted effect of over 20% in size; note: potency is the fitted concentration of half-maximal effect
[8] = qHTS assay to identify small molecule antagonists of the estrogen receptor alpha (ER-alpha) signaling pathway using the BG1 cell line - cell viability counter screen (AID 743081);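 note: compound given together with 17beta-estradiol as the ER stimulus; nearly all actives have a fitted effect of over 45% in size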; note: potency is the fitted concentration of half-maximal effect
[9] = target: Aromatase (Homo sapiens) (UniProt P11511); assay: qHTS assay to identify aromatase inhibitors (AID 743083); note: nearly all actives have a fitted effect of over 55% in size; note: potency is the fitted concentration of half-maximal effect
Aromatase (Homo sapiens), sequence (P11511 whole entry, looked up): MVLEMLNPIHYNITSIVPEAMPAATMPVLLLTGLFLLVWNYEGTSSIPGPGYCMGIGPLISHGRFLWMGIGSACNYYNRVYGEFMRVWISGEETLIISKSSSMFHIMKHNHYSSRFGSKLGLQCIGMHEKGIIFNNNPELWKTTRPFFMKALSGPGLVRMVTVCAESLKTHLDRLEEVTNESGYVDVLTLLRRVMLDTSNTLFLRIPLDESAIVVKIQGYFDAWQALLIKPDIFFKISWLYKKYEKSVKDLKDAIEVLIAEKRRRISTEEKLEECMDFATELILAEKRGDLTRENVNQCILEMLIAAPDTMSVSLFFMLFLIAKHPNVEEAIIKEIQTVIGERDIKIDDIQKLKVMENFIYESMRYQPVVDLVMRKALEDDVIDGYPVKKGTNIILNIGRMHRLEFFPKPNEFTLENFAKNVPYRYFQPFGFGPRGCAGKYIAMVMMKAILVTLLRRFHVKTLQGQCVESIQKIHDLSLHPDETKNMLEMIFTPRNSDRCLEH

[10] = qHTS assay to identify aromatase inhibitors - cell viability counter screen (AID 743084);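 note: cells stimulated with testosterone during compound exposure; nearly all actives have a fitted effect of over 55% in size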; note: potency is the fitted concentration of half-maximal effect
[11] = qHTS assay to identify small molecule that activate the aryl hydrocarbon receptor (AhR) signaling pathway - cell viability counter screen (AID 743086); note: nearly all actives have a fitted effect of over 45% in size; note: potency is the fitted concentration of half-maximal effect
Outline: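 HepG2-AhR-luc (HG2L7.5c1) cells, 4000/well, treated 24 h at 37 C with compound; viability measured as CellTiter-Fluor fluorescence after 30 min in the same wells as the luciferase read.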

[12] = target: Peroxisome proliferator-activated receptor gamma (Homo sapiens) (UniProt P37231); assay: qHTS assay to identify small molecule agonists of the peroxisome proliferator-activated receptor gamma (PPARg) signaling pathway (AID 743094; active = well fitted activation curve with a large enough effect in the signal ratio in the repeat runs, not every such curve was filed as active; inconclusive = weak or mixed curves, or effect the other way; inactive = no such curve, though single readings can be large or run the other way; the % refers to the signal ratio)
Peroxisome proliferator-activated receptor gamma (Homo sapiens), sequence (P37231 whole entry, looked up): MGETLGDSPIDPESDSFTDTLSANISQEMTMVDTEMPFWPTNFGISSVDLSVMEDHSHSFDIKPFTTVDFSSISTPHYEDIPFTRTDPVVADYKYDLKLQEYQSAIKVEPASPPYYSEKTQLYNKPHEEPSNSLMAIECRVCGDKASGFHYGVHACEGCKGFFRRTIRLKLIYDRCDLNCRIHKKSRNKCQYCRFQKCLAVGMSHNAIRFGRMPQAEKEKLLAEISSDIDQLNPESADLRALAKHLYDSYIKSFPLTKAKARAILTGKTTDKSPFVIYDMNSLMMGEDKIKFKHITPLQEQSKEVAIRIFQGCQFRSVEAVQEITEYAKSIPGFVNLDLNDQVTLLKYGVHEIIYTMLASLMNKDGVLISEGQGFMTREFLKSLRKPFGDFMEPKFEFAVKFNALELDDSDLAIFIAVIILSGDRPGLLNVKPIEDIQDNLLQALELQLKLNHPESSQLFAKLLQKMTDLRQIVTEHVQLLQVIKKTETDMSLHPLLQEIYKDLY
Outline: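 Following 5 h plating at 37C, PPARg-bla HEK293H cells receive compound or DMSO for 17 h; fluorescence intensity is recorded after LiveBLAzer B/G loading for 1 h at room temperature.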

[13] = qHTS assay to identify small molecule antagonists of the peroxisome proliferator-activated receptor gamma (PPARg) signaling pathway - cell viability counter screen (AID 743194); note: nearly all actives have a fitted effect of over 55% in size; note: potency is the fitted concentration of half-maximal effect
Outline: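 Cytotoxicity counter screen in PPARg-bla HEK293H cells, same wells as reporter assay. Compounds plus 50 nM rosiglitazone (final) for 17 h at 37 C, then viability read by CellTiter-Glo luminescence.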

[14] = qHTS assay for small molecule agonists of the antioxidant response element (ARE) signaling pathway - cell viability counter screen (AID 743203; calls by dose curve; note: nearly all actives have a fitted effect of over 55% in size; note: potency is the fitted concentration of half-maximal effect)
Outline: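 Compounds in DMSO were pinned onto ARE-bla HepG2 cells plated 5 hrs earlier at 2,000 cells/well. Sixteen hours later at 37C/5% CO2, CellTiter-Glo was added and luminescence measured after 30 min at room temperature.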

[15] = qHTS assay for small molecule activators of the heat shock response signaling pathway - cell viability counter screen (AID 743209); note: nearly all actives have a fitted effect of over 50% in size; note: potency is the fitted concentration of half-maximal effect
Outline: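 Counter screen for cytotoxicity in HeLa HSE-bla reporter cells. Treatment was 5 h at 37 C; viability was detected by luminescent ATP assay (CellTiter-Glo) in the same wells as the beta-lactamase read.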

[16] = qHTS assay for small molecule activators of the heat shock response signaling pathway (AID 743210; active = well fitted activation curve with a large enough effect in the signal ratio in the repeat runs, with a control signal flat, not every such curve was filed as active; inconclusive = weak or mixed curves; the % refers to the signal ratio; note: potency is the fitted concentration of half-maximal effect; for activation: series mostly up to about 63 µM)
Outline: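 HSE-bla HeLa cells (beta-lactamase reporter under heat shock response elements), plated overnight, then exposed to compounds 5 h at 37 C; LiveBLAzer B/G FRET substrate added, 2.5 h at room temperature, fluorescence intensity read.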

[17] = target: Aryl hydrocarbon receptor (Homo sapiens) (UniProt P35869); assay: qHTS assay to identify small molecule that activate the aryl hydrocarbon receptor (AhR) signaling pathway (AID 743085); note: nearly all actives have a fitted effect of over 15% in size; note: potency is the fitted concentration of half-maximal effect;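 for activation: HG2L7.5c1 human HepG2 liver cells with stably integrated DRE-driven firefly reporter; series mostly up to about 70 µM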
Aryl hydrocarbon receptor (Homo sapiens), sequence (P35869 whole entry, looked up): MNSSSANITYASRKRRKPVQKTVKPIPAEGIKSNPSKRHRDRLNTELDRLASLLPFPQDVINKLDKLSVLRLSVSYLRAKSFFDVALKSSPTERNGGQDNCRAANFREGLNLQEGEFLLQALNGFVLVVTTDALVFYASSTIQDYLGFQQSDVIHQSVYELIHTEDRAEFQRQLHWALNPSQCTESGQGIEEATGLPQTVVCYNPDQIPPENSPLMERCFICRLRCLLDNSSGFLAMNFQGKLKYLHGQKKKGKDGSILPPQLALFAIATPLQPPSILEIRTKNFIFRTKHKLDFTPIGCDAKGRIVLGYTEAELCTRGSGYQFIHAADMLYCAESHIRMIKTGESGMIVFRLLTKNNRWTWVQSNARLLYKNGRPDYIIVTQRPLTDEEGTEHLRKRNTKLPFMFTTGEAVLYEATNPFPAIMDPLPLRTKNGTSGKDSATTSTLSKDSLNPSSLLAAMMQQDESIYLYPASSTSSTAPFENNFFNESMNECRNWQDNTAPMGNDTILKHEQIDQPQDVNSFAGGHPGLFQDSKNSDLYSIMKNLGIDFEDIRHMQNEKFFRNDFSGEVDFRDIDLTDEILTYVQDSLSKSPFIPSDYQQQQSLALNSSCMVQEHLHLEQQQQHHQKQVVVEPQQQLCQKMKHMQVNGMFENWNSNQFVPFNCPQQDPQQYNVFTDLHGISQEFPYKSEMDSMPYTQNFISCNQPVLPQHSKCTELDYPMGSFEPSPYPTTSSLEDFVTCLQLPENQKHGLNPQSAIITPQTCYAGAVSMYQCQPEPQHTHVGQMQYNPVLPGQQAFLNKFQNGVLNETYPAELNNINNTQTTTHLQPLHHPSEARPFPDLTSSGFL
Outline: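 Luminescence read-out: ONE-Glo reagent, 30 min at room temperature, in HG2L7.5c1 HepG2 reporter cells treated 24 h at 37C. Viability was measured beforehand by CellTiter-Fluor fluorescence after 30 min at 37C.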

[18] = qHTS assay for small molecule agonists of the antioxidant response element (ARE) signaling pathway (AID 743202; active = well fitted activation curve with a large enough effect in the signal ratio in the repeat runs, not every such curve was filed as active; inconclusive = weak or mixed curves, or effect the other way; inactive = no such curve, though single readings can be large or run the other way; the % refers to the signal ratio; note: potency is the fitted concentration of half-maximal effect)
Outline: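 ARE-bla HepG2 cells (beta-lactamase reporter under the antioxidant response element), plated 5 hours, then exposed to compounds 16 hours at 37 C. LiveBLAzer B/G FRET substrate added for 2 hours at room temperature; fluorescence intensity read.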

[19] = qHTS assay to identify small molecule antagonists of the estrogen receptor alpha (ER-alpha) signaling pathway using the BG1 cell line (AID 743080; calls by dose curve;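 note: BG1 cells stimulated with 17beta-estradiol alongside compound; potency is the fitted concentration of half-maximal effect; nearly all actives have a fitted effect of over 25% in size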)
Outline: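 BG1Luc4E2, endogenous ER-alpha, 4xERE-luc; 5 d charcoal-stripped FBS, phenol red free; 24 h plating; cpd + 17beta-estradiol 21.5 h, 37 C/5% CO2; CellTiter-Fluor viability 30 min, then ONE-Glo luciferase 30 min RT.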

[20] = target: Peroxisome proliferator-activated receptor gamma (Homo sapiens) (UniProt P37231); assay: qHTS assay to identify small molecule antagonists of the peroxisome proliferator-activated receptor gamma (PPARg) signaling pathway (AID 743191; calls by dose curve; note: series mostly up to about 63 µM; nearly all actives have a fitted effect of over 30% in size)
Outline: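 GeneBLAzer PPARg UAS-bla HEK293H cells, 5 h post-plating, exposed to compounds 17 h at 37C. LiveBLAzer B/G FRET substrate added for 1 h at room temperature; beta-lactamase reporter read by fluorescence intensity.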

Compound | Potency [1] | Potency [2] | Potency [3] | Potency [4] | Potency [5] | Potency [6] | Potency [7] | Potency [8] | Potency [9] | Potency [10] | Potency [11] | Potency [12] | Potency [13] | Potency [14] | Potency [15] | Potency [16] | Potency [17] | Potency [18] | Potency [19] | Potency [20]
O=C(O[C@@H]1Cc2c(O)cc(O)cc2O[C@@H]1c1cc(O)c(O)c(O)c1)c1cc(O)c(O)c(O)c1 | 48.7 µM (active) and 52.5 µM (active) | 27.4 µM (active) and 26.3 µM (active) | inactive | inactive | inactive | inactive | inactive | inactive | inactive | 30.7 µM (active) and 46.8 µM (active) | 34.4 µM (active) and 41.7 µM (active) | inactive | inactive | inactive | inactive | inactive | – | – | – | –
COc1ccc(COC(C)=O)cc1 | inactive | inactive | inactive | – | inactive | – | – | inactive | inactive | inactive | inactive | – | inactive | inactive | inactive | inactive and 54.9 µM (active) | inactive | inactive | – | –
CC1=CC(=O)c2ccccc2C1=O | 13.7 µM (active) | 21.1 µM (active) and 13.7 µM (active) | inactive | – | inactive | – | – | inactive | inactive and 19.3 µM (active) | inactive and 24.3 µM (active) | inactive | inactive | 11 µM (active) and 26.6 µM (active) | 24.3 µM (active) and 29.8 µM (active) | 15.5 µM (active) and 2.66 µM (active) | – | 6.68 µM (active) and 24.3 µM (active) | 9.44 µM (active) | 29.8 µM (active) | –
Cc1cc(Cc2cc(C)cc(C(C)(C)C)c2O)c(O)c(C(C)(C)C)c1 | 15.4 µM (active) and 12.2 µM (active) | 6.89 µM (active) and 8.63 µM (active) | inactive | – | 22 µM (active) and 24.5 µM (active) | – | – | 68.9 µM (active) | 30.8 µM (active) and 48.6 µM (active) | 54.8 µM (active) and 61.1 µM (active) | inactive | – | 12.4 µM (active) and 11 µM (active) | 17.3 µM (active) and 27.3 µM (active) | 11 µM (active) and 13.8 µM (active) | – | inactive | – | – | –
CCc1ccc(C(c2ccc(CC)cc2)C(Cl)Cl)cc1 | inactive | inactive | inactive | inactive | – | inactive | – | inactive | inactive | inactive | inactive | inactive | inactive | inactive | – | inactive | – | inactive | – | inactive
O=C(O)c1cn(-c2ccc(F)cc2)c2cc(N3CCNCC3)c(F)cc2c1=O | inactive | inactive | inactive | – | inactive | – | – | inactive | inactive | inactive | inactive | inactive | inactive | inactive | inactive | inactive | inactive | inactive | – | –
CCCCCCCCCCCCc1ccccc1O | 13.7 µM (active) | 13.7 µM (active) | inactive | – | 48.3 µM (active) and 49 µM (active) | 13.6 µM [inconclusive] (active) and 3.89 µM [inconclusive] (active) | 956 nM (active) and 1.93 µM (active) | 67.7 µM (active) | 30.2 µM (active) and 27.3 µM (active) | 30.2 µM (active) and 54.5 µM (active) | inactive | – | 48.3 µM (active) and 17.4 µM (active) | 60.3 µM (active) and 43.3 µM (active) | 17.2 µM (active) and 24.5 µM (active) | – | inactive | – | – | –
C=CC(=O)OCCCCCCOC(=O)C=C | 55.1 µM (active) and 54.5 µM (active) | 27.6 µM (active) and 43.3 µM (active) | inactive | – | inactive | – | inactive | inactive | – | – | inactive | – | inactive | inactive | 17.4 µM (active) | – | inactive | 10.9 µM (active) | – | –
Cc1cc(C2(c3cc(C)c(O)cc3C)OS(=O)(=O)c3ccccc32)c(C)cc1O | 54.5 µM (active) | inactive | inactive | 1.74 µM [inconclusive] (active) | inactive | 1.38 µM [inconclusive] (active) and inactive | 864 nM (active) and 10.9 µM (active) | 27.3 µM (active) and 24.3 µM (active) | – | 21.7 µM (active) and 24.3 µM (active) | 19.3 µM (active) and 21.7 µM (active) | inactive | inactive | inactive | inactive | – | – | inactive | – | inactive
O=C1Nc2ccccc2C1(c1ccc(O)cc1)c1ccc(O)cc1 | 54.5 µM (active) | 54.5 µM (active) | inactive | 49 µM [inconclusive] (active) | inactive | inactive | – | 0.969 µM (active) | inactive | – | – | – | inactive | inactive | inactive | inactive | inactive | – | – | –
